From PubChem BioAssay
An excerpt weighted towards active compounds, which were near 1.6% of everything screened.
KCNQ2 enhance = potentiators of rat KCNQ2 potassium channel; O88943; CHO-K1 KCNQ2, FluxOR thallium flux fluorescence; hits give high values; B-score at 10 µM; 0.54% of 310,000 active; AID 2239;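 active = fluorescence ratio B-score at least 3 SD of library B-scores, with initial fluorescence B-score within 3 of them, cut at about 5.3 in these data; same plate scores as AID 2156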;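 also: B-score of peak minus minimum over baseline fluorescence ratio after K+ and Tl+ stimulus; positive B-score means potentiation of KCNQ2 with more thallium influx and brighter signal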
KCNQ2 block = blocks the rat KCNQ2 potassium channel | CHO-K1 KCNQ2, FluxOR thallium flux, 20 min; hits give low values | B-score at 10 µM | 1.1% of 310,000 active | AID 2156;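 active = fluorescence ratio B-score at most minus 3 library SDs, with starting brightness B-score within 2 library SDs, cut at about -5.5 in these data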
Kir21 confirm = confirmation of mouse Kir2.1 potassium channel inhibitors. 41% of 2,300 active. Kir2.1-expressing cells, FluxOR thallium flux fluorescence; hits give low values. shares compounds with KCNQ2 enhance. AID 2032. Tl flux remaining, % of negative control (hits give low values), % at 10 µM;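 active = Primary-screen hit whose thallium flux fell at least 3 control SD below untreated wells in both duplicates, with normal baseline fluorescence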;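 also: 0% = blank wells without stimulus and 100% = stimulated no-compound controls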
Target sequence (P35561 whole entry, looked up): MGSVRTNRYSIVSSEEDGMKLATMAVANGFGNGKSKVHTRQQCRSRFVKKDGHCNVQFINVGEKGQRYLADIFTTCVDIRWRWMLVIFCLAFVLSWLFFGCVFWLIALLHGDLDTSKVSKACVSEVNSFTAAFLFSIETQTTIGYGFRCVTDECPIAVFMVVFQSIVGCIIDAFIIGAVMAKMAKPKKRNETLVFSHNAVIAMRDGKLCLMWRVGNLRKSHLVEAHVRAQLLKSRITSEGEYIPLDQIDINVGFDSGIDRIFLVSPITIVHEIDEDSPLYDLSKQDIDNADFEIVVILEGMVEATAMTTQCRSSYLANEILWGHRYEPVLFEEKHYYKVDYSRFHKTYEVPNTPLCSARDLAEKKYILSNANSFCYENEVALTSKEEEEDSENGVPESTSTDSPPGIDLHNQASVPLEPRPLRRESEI
HEK293 ctr = parental HEK293 activity in Kir2.1 inhibitor counter-screen | shares compounds with KCNQ2 enhance | parental HEK293 cells, FluxOR thallium flux fluorescence; 0% = unstimulated blank wells | FluxOR signal as % of negative control (100 = no effect), % at 10 µM | 19% of 2,300 active | AID 2105;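 active = dye signal at least 3 control SD above or below untreated wells in both duplicates, raw fluorescence within 3, either direction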;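 also: percent is based on the flux ratio of peak minus minimum fluorescence over baseline F0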
CHO-K1 ctr = parental CHO-K1 activity in KCNQ2 potentiator counter-screen; activity increase over 3SD of controls, % at 10 µM; shares compounds with KCNQ2 enhance; 43% of 1,200 active; parental CHO-K1 cells, FluxOR thallium flux fluorescence; zero = vehicle mean+3SD, 100% = vehicle-minus-blank window;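 active = signal rise of at least 3 SD above the untreated control mean, in both duplicate wells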;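 also: counter screen of KCNQ2 potentiator hits so any rise reflects channel-independent effects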
KCNQ1 sel pot = selectivity of KCNQ2 potentiators: effect on human KCNQ1 | shares compounds with KCNQ2 enhance | CHO KCNQ1 stable, FluxOR thallium flux fluorescence; beyond 3SD, as % of vehicle-control signal | activation over 3SD threshold, % at 10 µM | 28% of 1,200 active | AID 2283;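 active = fluorescence ratio rise of at least 3 SD of vehicle wells above their mean, in both replicate wells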;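 also: 0% = vehicle mean plus 3 SD and 100% = vehicle minus unstimulated blank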
KCNQ2 pot confirm = confirmation of rat KCNQ2 potassium channel potentiators. shares compounds with KCNQ2 enhance. CHO-KCNQ2 cells, FluxOR thallium flux fluorescence. potentiation, less the hit threshold, % at 10 µM. 68% of 1,200 active. AID 2287;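 active = fluorescence ratio rising 3 SD or more over the vehicle control mean in both replicates, plus primary screen hit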;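 also: peak minus minimum thallium fluorescence divided by baseline after K/Tl stimulus; 0% = vehicle mean plus 3 SD and 100% = vehicle minus unstimulated blank difference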
Kir2-1 sel = tests whether KCNQ2 potentiators also affect mouse Kir2.1; shares compounds with KCNQ2 enhance; HEK293 Kir2.1, FluxOR thallium flux fluorescence; activity over 3SD threshold, % at 10 µM; 2% of 1,200 active; AID 2345;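 active = fluorescence ratio rise of at least 3 SD above the vehicle-control mean, seen in both replicates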;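 also: 0% = vehicle mean plus 3 SD and 100% = vehicle minus no-stimulus blank window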
KCNQ2 W236L MoA = rat KCNQ2 W236L mutant potentiation by KCNQ2 potentiators | CHO KCNQ2-W236L, automated patch clamp current | 10% of 940 active | current increase over 3SD of negative controls (%), hits give high values, % at 25 µM | shares compounds with KCNQ2 enhance;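 active = current increase at least 3 SD of the untreated controls above them in both duplicate recordings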
Numbers without * were called inactive; i = inactive; / = no result given; ! = not active in a repeat.

SMILES	KCNQ2 enhance	KCNQ2 block	Kir21 confirm	HEK293 ctr	others
O=C(/C=C/c1ccc(-c2ccccc2[N+](=O)[O-])o1)c1ccc(F)cc1	/	i	/	/
CN(C)C(=O)N(CCCN1CCOCC1)Cc1cccc2ccccc12	0.5	i	/	/
CCCCC(O)(CCCC)C(=O)NN(C(=O)OC)c1ccccc1	/	i	/	/
COc1cc(NC(=S)NCCc2c[nH]c3ccccc23)c(OC)cc1Cl	/	i	/	/
CC1CCCC(C)N1CCCNC(=O)c1nn(C)c2c1CSc1ccccc1-2 (configuration not stated)	0.45	i	/	/
Cc1c(Cl)cccc1NC(=O)NCc1cccnc1	/	i	/	/
CC(=O)N1CCC(CCCC2CCN(C(C)=O)CC2)CC1	1.7	i	/	/
Cc1nc(/N=C\c2ccc(N(C)C)cc2)sc1C	0.05	i	/	/
Cc1cccc(NC2=NCC(=O)N2Cc2cccs2)c1	0.64	i	/	/
COc1ccc(OC)c(/C=N\NC(=O)c2cc3c(ccc4ccccc43)o2)c1	0.92	i	/	/
C(=N\Nc1nc(Nc2ccccc2)nc(N2CCCCC2)n1)/c1ccco1	/	i	/	/
CCOc1ccc(S(=O)(=O)NCCC(=O)Nc2nnc(C)s2)cc1	/	i	/	/
COc1ccc(CNCc2ccc3ccccc3c2)c(OC)c1	4.5	i	24%*	i
Cc1sc2nc(-c3ccncc3)[nH]c(=O)c2c1-c1ccccc1	0.02	i	/	/
Cc1cccc(NC(=O)NCc2ccc3c(c2)OCO3)c1	11*	i	i	i	CHO-K1 ctr=4.1*;KCNQ1 sel pot=-12;KCNQ2 pot confirm=20*;Kir2-1 sel=-41;KCNQ2 W236L MoA=i
COc1ccccc1OCC(=O)Nc1ccccc1C(=O)N1CCCCC1	/	i	/	/
COc1ccc(N(Cc2ccccc2)C(=O)c2ccccc2[N+](=O)[O-])cc1	/	i	/	/
CC1CC1C(=O)Nc1nc(-c2cccs2)c(-c2cccs2)s1 (configuration not stated)	/	i	/	/
O=C(c1ccc2ccccc2c1)N1CCCCC1	0.86	i	/	/
CCOC(=O)c1nnn(-c2nonc2N)c1CSc1ccccc1	0.21	i	/	/
CCOc1ccc(CN2CCC(Cc3ccccc3)CC2)cc1	0.4	i	41%*	i
CC(C)(C)OC(=O)N1CCC[C@H]1c1nnc(SCc2ccc(Cl)cc2)o1	/	i	52%*	68%*
Cc1ccc(-c2noc(CN(C(=O)C(c3ccccc3)c3ccccc3)C(C)C)n2)cc1	/	i	/	/
Nc1c(-c2cccc(Cl)c2)cnc2c(-c3ccccc3)cnn12	/	i	/	/
O=C(Cc1cccc(C(F)(F)F)c1)Nc1ccccc1	9*	i	i	i	CHO-K1 ctr=35*;KCNQ1 sel pot=59*;KCNQ2 pot confirm=13*;Kir2-1 sel=-35;KCNQ2 W236L MoA=i
SMILES	KCNQ2 enhance	KCNQ2 block	Kir21 confirm	HEK293 ctr	others
NC(=NCCCCCCN=C(N)/N=C(\N)Nc1ccc(Cl)cc1)/N=C(\N)Nc1ccc(Cl)cc1	7*!	i	i	i	CHO-K1 ctr=3.9*;KCNQ1 sel pot=-14;KCNQ2 pot confirm=44*;Kir2-1 sel=-70
CCOc1ccc(Cc2c(Cl)nc(N)nc2Cl)cc1	/	i	/	/
CCC(Sc1nc(C)cc(C)n1)C(=O)Nc1cc(C)on1 (configuration not stated)	/	i	/	/
Cc1cccc(C)c1NC(=O)c1ccc(-n2cnnn2)cc1	13*	i	i	i	CHO-K1 ctr=-7;KCNQ1 sel pot=-15;KCNQ2 pot confirm=-22;Kir2-1 sel=-37
CCOc1ccc(/C=C/[N+](=O)[O-])c2ccccc12	/	i	i	i
CC(NCc1cccs1)c1ccccc1 (configuration not stated)	0.56	i	/	/
CN1CCN(c2ccc(CNS(=O)(=O)c3ccc(Cl)cc3)cc2)CC1	0.98	i	/	/
Cc1cc(F)ccc1NC(=O)CCCN(C)S(=O)(=O)c1ccc(F)cc1	1.6	i	/	/
O=C(NC(=S)N1CCN(c2ccc(Cl)cc2[N+](=O)[O-])CC1)c1cccs1	5.5*	i	i	151%*	CHO-K1 ctr=53*;KCNQ1 sel pot=24*;KCNQ2 pot confirm=8.6*;Kir2-1 sel=-32;KCNQ2 W236L MoA=i
COc1cc2[nH]c(C(=O)NCc3ccccc3)cc2c(OC)c1OC	/	i	i	i
CC(C)=CCc1c(O)cc(O)c2c1OC(c1ccc(O)cc1)CC2=O (configuration not stated)	-7.8	-7.8*	62%*	i
CCOC(=O)c1sc(Nc2nc3c(OC)cccc3s2)nc1C	0.13	i	/	/
Cc1cc(Oc2ccccc2)nc(SCC(=O)Nc2ccc(Cl)c(Cl)c2)n1	5.5*	i	i	i	CHO-K1 ctr=-26;KCNQ1 sel pot=-10;KCNQ2 pot confirm=6.8*;Kir2-1 sel=-35;KCNQ2 W236L MoA=i
O=C(NCc1ccc(Cl)cc1)c1ccccc1Oc1ccccc1	8.8*	i	i	i	CHO-K1 ctr=110*;KCNQ1 sel pot=-12;KCNQ2 pot confirm=12*;Kir2-1 sel=-49;KCNQ2 W236L MoA=i
Cc1ccc(C(C)(C)C)c(OCCCn2ccnc2)c1	/	i	/	/
O=C(Cc1ccccc1)Nc1nc(=O)c2ccccc2s1	2.7	i	/	/
CC1CCCC(n2c(=S)[nH]c3ccccc3c2=O)C1C (configuration not stated)	11*	i	i	i	CHO-K1 ctr=-15;KCNQ1 sel pot=-19;KCNQ2 pot confirm=6.8*;Kir2-1 sel=-27;KCNQ2 W236L MoA=i
CCc1ccc(NC(=S)NCc2ccccc2)cc1	0.74	i	/	/
O=C(N/N=C/c1ccc([N+](=O)[O-])cc1)c1cccnc1	/	i	/	/
CC(=O)Nc1ccc(/C=N/N2C(=O)NC(C)(c3ccc(OC(F)F)cc3)C2=O)cc1 (configuration not stated)	18*	i	i	i	CHO-K1 ctr=-27;KCNQ1 sel pot=11*;KCNQ2 pot confirm=24*;Kir2-1 sel=-25;KCNQ2 W236L MoA=i
Clc1ccc(OCCCNCc2ccccc2)c2ccccc12	-7.6	-7.6*	14%*	74%*
COc1cc(-c2nc3ccccn3c2NCC2CCCO2)ccc1O (configuration not stated)	0.81	i	/	/
COc1ccc2nc(N/C(N)=N/S(C)(=O)=O)nc(C)c2c1	2.3	i	/	/
Cc1ccccc1Nc1nc(N)nc(COC(=O)CCS(=O)(=O)c2ccccc2)n1	1.7	i	/	/
CNC(=O)c1cc(C(=O)c2ccc(Cl)cc2)c(Br)[nH]1	/	i	/	/
O=C(COc1ccc(Br)cc1)N(Cc1ccccc1)c1ccccn1	/	i	/	/
CC1=C(C(=O)OCC2CCCCC2)C(c2cccc(O)c2)NC(=O)N1 (configuration not stated)	17*	i	i	i	CHO-K1 ctr=-11;KCNQ1 sel pot=-21;KCNQ2 pot confirm=58*;Kir2-1 sel=-45;KCNQ2 W236L MoA=34%*
